Assay outcomes: PubChem BioAssay, Broad Institute
Most compounds without a hit are left out; they make up all but 3.2% or so of the library.
rRNA inh HTS = reduced GFP signal of wild-type E. coli, primary screen, bacterial rRNA inhibitor project, GFP/RFP fluorescence, OD600, single point | E. coli WT GFP vs humanized-ribosome RFP mutants, 24 h; stronger effect = lower value; DMSO median 0, no signal -100 | GFP signal change (wild-type ribosome), % (test concentration not listed) | 1.6% of 350,000 active;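 active means significant combined selectivity score with lowered wild-type GFP, culture density cut under 30%, mutant RFP and density less affected; inactive means any of these conditions unmet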
DENV2 CPE = inhibitors of DENV2 cytopathic effect, primary screen, cell-based, plate reader, single concentration; 1.7% of 350,000 active; DENV2-infected cells, cytopathic effect rescue; CPE inhibition, % at 9.99 µM; AID 651640, 2012; in the data active means CPE inhibition above about 20%, passing the limit was not always enough; inconclusive means no clear call, values can overlap the other calls; tested in BHK-21 cells
ERAP1 HTS inh = human ERAP1 aminopeptidase inhibitors, primary screen, biochemical, single point, plate reader | inhibition, % at 10.7 µM | 0.15% of 340,000 active | recombinant ERAP1, Leu-AMC fluorescence, 60 min | Endoplasmic reticulum aminopeptidase 1 (Homo sapiens), Q9NZ08;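 active means mean replicate inhibition of at least 30%, or all replicates individually reaching that 30% level; inactive means mean below 30% and not every replicate reaching it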
PGC1a acetyl inh = inhibitors of PGC1a acetylation signal, primary screen, cell-based, U2OS, AlphaScreen, inhibitor mode; inhibition, % at 15.6 µM; 0.17% of 350,000 active; AlphaScreen anti-acetyl-lysine; with virally co-expressed GCN5 acetyltransferase; AID 651687, 2012;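 active means every replicate shows inhibition of at least 40%; inconclusive means mean inhibition at least 40% but some replicate below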
CaV13 ICDI inh = Primary screen for inhibitors of IQ motif and Ca2+-dependent inactivation inhibitor domain binding in CACNA1D, Förster resonance energy transfer in living cells, …. inhibition, % at 12.3 µM. AID 743397. 0.098% of 340,000 active. HEK cells, CFP/YFP FRET ICDI-IQ, plate reader, 10 min; percent FRET-ratio fall versus neutral wells;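 active means mean replicate inhibition of at least 30% and at least 1% of replicates passing that level; inconclusive means only one of the two criteria is met; inactive means neither criterion is met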
INS-1E GSIS act = GLuc luminescence reporter in INS-1E cells, primary screen for activators of glucose-dependent secretion of insulin | activation, % at 16.6 µM | 0.61% of 370,000 active | INS-1E GLuc reporter insulin secretion, 2-3 h;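 active means lowest replicate activation of at least 40%, so every replicate reaches that level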
A number is an active result; – = inactive; ? = inconclusive; · = no result shown; + = active, no number; ! = not active in a repeat.

SMILES | rRNA inh HTS | DENV2 CPE | ERAP1 HTS inh | PGC1a acetyl inh | CaV13 ICDI inh | INS-1E GSIS act
O=C(C[C@H]1CC[C@@H]2[C@H](COC[C@@H](O)CN2Cc2cccc(C(F)(F)F)c2)O1)NCc1ccc(Cl)cc1 | – | – | – | – | · | –
O=C(O)C(Cc1ccccc1)N1C(=O)c2ccccc2C1=O (stereo not given) | · | · | · | – | – | ·
OCC1(Cc2ccc(Cl)cc2)CCN(Cc2ccc3nsnc3c2)CC1 | -23 | · | – | – | – | –
C[C@@H]1CN([C@H](C)CO)C(=O)c2cc(NC(=O)c3ccncc3)ccc2O[C@@H](C)CCCCO[C@H]1CN(C)Cc1ccc(Cl)c(Cl)c1 | – | 85 | – | – | · | –
CN1CCN(C2Cc3ccccc3Sc3ccc(Cl)cc32)CC1 (stereo not given) | · | – | – | – | – | ·
CN(C(=O)c1cc2c(=O)n3ccccc3nc2n1C)C1CCCCC1 | – | – | 61 | – | – | –
CC(=O)Nc1nc(-c2ccccc2)nc(-c2ccccc2OC(C)=O)n1 | – | · | – | · | – | –
Cc1ccccc1-n1nnnc1SCC(N)=O | · | · | · | – | · | –
CCOc1ccc(/C=C(\C(=O)O)c2ccc(S(=O)(=O)N3CCCCC3)s2)cc1OC | -23.0 | – | – | – | – | –
Cc1cc(C(=O)COC(=O)Cc2n[nH]c(=O)c3ccccc23)c(C)n1-c1ccc2c(c1)OCO2 | -25 | – | – | · | – | –
Cc1n[nH]c(C)c1Sc1ccccc1[N+](=O)[O-] | -34 | – | – | – | – | –
C[C@H]1CN([C@@H](C)CO)C(=O)Cc2cc(NC(=O)Cn3cnnn3)ccc2O[C@@H]1CN(C)S(=O)(=O)c1ccc(F)cc1 | – | – | – | – | · | –
C[C@@H]1CN([C@H](C)CO)C(=O)CCCn2cc(nn2)CO[C@@H]1CN(C)C(=O)Nc1cccc(C(F)(F)F)c1 | – | · | · | – | · | –
Cc1noc(C)c1NC(=O)N(C)C[C@H]1Oc2ccc(NS(=O)(=O)c3cccs3)cc2C(=O)N([C@@H](C)CO)C[C@@H]1C | – | 38.5 | – | – | · | –
CC(C)(C)C(=O)/C(C#N)=C/c1cccs1 | – | – | – | – | – | –
O=C(Cc1ccccc1)N1CC(=O)N2[C@@H](CO)[C@H](c3ccc(C#Cc4ccccc4)cc3)[C@@H]2C1 | – | 23.7 | – | – | · | –
COc1cccc(NC(=O)Nc2ccc3c(c2)C(=O)N(C)[C@H]2CC[C@H](CC(=O)O)O[C@H]2CO3)c1 | – | – | · | – | · | –
O=C(CCCc1ccccc1)c1ccc2c(c1)OCCO2 | -30 | – | – | – | – | –
COc1ccc(C2c3ccc(O)cc3Oc3ncn4nc(-c5ccccn5)nc4c32)cc1 (stereo not given) | – | – | – | – | 53.8 | –
CO[C@@H]1CN(C)C(=O)c2ccc(NC(C)=O)cc2OC[C@@H](C)N(C(=O)C2CC2)C[C@@H]1C | – | – | – | – | · | –
NC1=NC(=O)/C(=C\c2cccnc2)S1 | · | – | – | · | – | ·
CCCCN1CC(N2CCN(Cc3ccccc3)CC2)CS1(=O)=O (stereo not given) | -31.9 | – | · | – | – | –
COC(=O)[C@H](C)NC(=O)Nc1ccc(S(N)(=O)=O)cc1 | · | · | · | – | · | ·
CC(=O)Nc1sc(N/N=C\c2cccc(Cl)c2)nc1-c1cccs1 | · | · | · | · | – | 68.5
CCOC(=O)c1cc2c(=O)n3cccc(C)c3nc2n(Cc2ccco2)c1=NC(=O)c1ccccc1 | – | · | – | – | – | –
SMILES | rRNA inh HTS | DENV2 CPE | ERAP1 HTS inh | PGC1a acetyl inh | CaV13 ICDI inh | INS-1E GSIS act
O=C(C(O)c1ccccc1)N1CCN(S(=O)(=O)c2ccc(F)c(F)c2)CC1 (stereo not given) | · | – | – | · | – | –
CCCCOc1ccc(C(=O)C(CN2CCOCC2)c2ccccc2)cc1 (stereo not given) | · | · | · | 80 | – | ·
CN1C(=O)c2cc(NC(=O)C3CCC3)ccc2OC[C@H]2O[C@@H](CC(=O)NCCc3ccncc3)CC[C@H]21 | – | 20.6 | – | · | · | –
O=c1[nH]c(Nc2ccccc2Cl)cc2ccccc12 | – | – | – | – | + | –
O=C(O)CC1(CC(=O)NCc2ccncc2)CCCCC1 | – | – | – | – | – | ·
c1ccc(CN2CCC(Nc3nc(-c4cccnc4)nc4ccccc34)CC2)cc1 | -33 | – | – | – | – | –
COc1ccc(CC(=O)Nc2ncc([N+](=O)[O-])s2)cc1OC | -50 | – | – | – | – | –
CC(C)NC(=O)N(C)C[C@@H]1OCCCC[C@@H](C)Oc2ccc(NC(=O)Nc3ccc(F)cc3)cc2C(=O)N([C@H](C)CO)C[C@@H]1C | – | 48! | – | – | – | –
O=S(=O)(NC1CCN(Cc2ccc(OCCO)cc2)CC1)c1cc(C(F)(F)F)ccc1Cl | · | 29 | – | – | · | ·
COC(=O)[C@]1(C)N[C@H](CN(C)S(=O)(=O)c2ccc(C(C)(C)C)cc2)[C@@H]2C(=O)N(C)C(=O)[C@@H]21 | -24.9 | – | – | · | – | ·
CC(=O)Nc1ccc(Nc2nc(C)c([N+](=O)[O-])c(Nc3ccccc3)n2)cc1 | · | · | · | · | – | –
O=C(C[C@@H]1CC[C@@H](NC(=O)C2CCC2)[C@@H](CO)O1)NCC1CC1 | – | – | – | – | · | –
CN(C)CC(=O)Nc1ccc2c(c1)[C@@H]1C[C@@H](CC(=O)N(C)C)O[C@@H](CO)[C@@H]1O2 | – | – | – | – | · | –
COc1cccc(CN2[C@@H](CO)[C@@H](c3ccccc3)C23CN(C(=O)C2CCCC2)C3)c1 | – | – | – | – | · | –
